For some of these results: Entries with a potency or affinity are not part of this list.
Columns and labels:
Parameters in all cases: scale not given: direction of the effect not stated beside the values
[1] = target: Protein translocase subunit SecA (Escherichia coli (strain K12)) (UniProt P10408); test: Assay to Identify E. coli SecA ATPase Inhibitors; format: functional; conditions: 30 µM
[2] = target: T1, Ubiquitin-activating enzyme e1, putative (Leishmania donovani (strain BPK282A1)) (UniProt E9BSI1); test: Leishmania donovani Ubiquitin Activating Enzyme (LdE1); format: functional; conditions: 30 µM
T1 sequence (whole entry): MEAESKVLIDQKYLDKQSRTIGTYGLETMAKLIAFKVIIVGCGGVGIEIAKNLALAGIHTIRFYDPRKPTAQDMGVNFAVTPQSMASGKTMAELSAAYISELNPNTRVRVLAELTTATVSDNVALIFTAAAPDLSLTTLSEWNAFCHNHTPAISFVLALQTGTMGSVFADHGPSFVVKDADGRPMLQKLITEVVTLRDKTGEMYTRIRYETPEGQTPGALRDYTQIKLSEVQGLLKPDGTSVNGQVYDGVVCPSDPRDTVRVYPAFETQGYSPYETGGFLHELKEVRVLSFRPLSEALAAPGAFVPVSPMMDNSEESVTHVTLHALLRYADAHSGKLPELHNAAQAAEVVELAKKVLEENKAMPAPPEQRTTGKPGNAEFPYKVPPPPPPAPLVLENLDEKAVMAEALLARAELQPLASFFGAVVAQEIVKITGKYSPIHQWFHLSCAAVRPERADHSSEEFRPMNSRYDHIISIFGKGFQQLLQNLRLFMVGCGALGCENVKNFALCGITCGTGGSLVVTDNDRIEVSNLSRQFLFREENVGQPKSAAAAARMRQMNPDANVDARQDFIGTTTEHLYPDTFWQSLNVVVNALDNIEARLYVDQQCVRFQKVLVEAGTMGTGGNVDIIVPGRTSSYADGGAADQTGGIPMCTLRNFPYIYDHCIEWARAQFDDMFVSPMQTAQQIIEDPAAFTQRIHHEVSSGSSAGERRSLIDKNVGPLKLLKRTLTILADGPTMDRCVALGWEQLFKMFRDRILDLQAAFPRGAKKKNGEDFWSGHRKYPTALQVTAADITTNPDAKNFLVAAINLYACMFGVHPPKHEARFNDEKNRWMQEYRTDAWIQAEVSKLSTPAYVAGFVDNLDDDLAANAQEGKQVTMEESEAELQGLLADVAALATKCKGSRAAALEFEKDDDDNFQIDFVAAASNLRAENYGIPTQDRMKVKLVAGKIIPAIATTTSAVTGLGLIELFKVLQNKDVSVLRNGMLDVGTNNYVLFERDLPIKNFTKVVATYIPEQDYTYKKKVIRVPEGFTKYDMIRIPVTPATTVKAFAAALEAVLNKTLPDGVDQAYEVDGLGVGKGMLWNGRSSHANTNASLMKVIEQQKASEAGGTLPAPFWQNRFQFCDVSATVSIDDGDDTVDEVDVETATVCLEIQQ

[3] = target: Sialic acid-binding Ig-like lectin 9 (Homo sapiens) (UniProt Q9Y336); test: Hs-Siglec9 ALPHAscreen SOP 20170721; conditions: 10 µM
Trypanosoma cruzi = test: Trypanosoma cruzi phosphomannomutase and mannose-1-phosphate guanylyltransferase assay; format: functional; conditions: 10 µM
[4] = target: T2, Arginase-2, mitochondrial (Homo sapiens) (UniProt P78540); test: in vitro enzyme assay to detect the production of urea directly proportional to the activity of Arginase II; format: functional; conditions: 33.3 µM; also: in the data most compounds retested in dose-response had high values
T2 sequence (whole entry): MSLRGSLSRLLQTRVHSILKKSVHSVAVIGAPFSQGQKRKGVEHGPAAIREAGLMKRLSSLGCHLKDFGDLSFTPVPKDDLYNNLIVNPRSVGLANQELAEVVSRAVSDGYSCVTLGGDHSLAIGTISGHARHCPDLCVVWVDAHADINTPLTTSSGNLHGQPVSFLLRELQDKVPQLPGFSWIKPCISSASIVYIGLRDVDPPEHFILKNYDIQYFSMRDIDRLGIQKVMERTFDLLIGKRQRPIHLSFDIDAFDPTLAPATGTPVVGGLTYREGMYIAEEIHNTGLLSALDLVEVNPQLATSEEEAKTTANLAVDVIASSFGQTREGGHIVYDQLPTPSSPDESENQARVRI

[5] = target: T3, Proteasome subunit beta (Trypanosoma cruzi) (UniProt O96673); test: Trypanosoma cruzi proteasome chymotrypsin-like activity (TcProtChymo) assay.; also: in the data most compounds retested in dose-response had high values; format: functional; conditions: 9.37 µM
T3 sequence (whole entry): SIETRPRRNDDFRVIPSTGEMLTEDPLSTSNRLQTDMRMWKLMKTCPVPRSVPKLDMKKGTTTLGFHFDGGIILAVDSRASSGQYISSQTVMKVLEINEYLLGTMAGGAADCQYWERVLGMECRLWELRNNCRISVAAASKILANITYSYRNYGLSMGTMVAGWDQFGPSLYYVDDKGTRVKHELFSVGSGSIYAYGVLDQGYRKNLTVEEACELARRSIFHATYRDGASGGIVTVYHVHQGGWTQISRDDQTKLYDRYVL

Homo sapiens = species: Homo sapiens; test: To identify inhibition of the IFN signalling (Jak-Stat) pathway via expression of an eGFP reporter gene under the control of an IFN-stimulated response element (ISRE) containing MxA promoter.; format: functional; conditions: 30 µM
[6] = target: T4, Tyrosyl-tRNA synthetase, putative (Trypanosoma cruzi (strain CL Brener)) (UniProt Q4DSP6); test: Trypanosoma cruzi tyrosyl tRNA synthetase (TcYRS) _High Tyrosine SOP; format: functional; conditions: 30 µM; also: in the data most compounds retested in dose-response had high values
T4 sequence (whole entry): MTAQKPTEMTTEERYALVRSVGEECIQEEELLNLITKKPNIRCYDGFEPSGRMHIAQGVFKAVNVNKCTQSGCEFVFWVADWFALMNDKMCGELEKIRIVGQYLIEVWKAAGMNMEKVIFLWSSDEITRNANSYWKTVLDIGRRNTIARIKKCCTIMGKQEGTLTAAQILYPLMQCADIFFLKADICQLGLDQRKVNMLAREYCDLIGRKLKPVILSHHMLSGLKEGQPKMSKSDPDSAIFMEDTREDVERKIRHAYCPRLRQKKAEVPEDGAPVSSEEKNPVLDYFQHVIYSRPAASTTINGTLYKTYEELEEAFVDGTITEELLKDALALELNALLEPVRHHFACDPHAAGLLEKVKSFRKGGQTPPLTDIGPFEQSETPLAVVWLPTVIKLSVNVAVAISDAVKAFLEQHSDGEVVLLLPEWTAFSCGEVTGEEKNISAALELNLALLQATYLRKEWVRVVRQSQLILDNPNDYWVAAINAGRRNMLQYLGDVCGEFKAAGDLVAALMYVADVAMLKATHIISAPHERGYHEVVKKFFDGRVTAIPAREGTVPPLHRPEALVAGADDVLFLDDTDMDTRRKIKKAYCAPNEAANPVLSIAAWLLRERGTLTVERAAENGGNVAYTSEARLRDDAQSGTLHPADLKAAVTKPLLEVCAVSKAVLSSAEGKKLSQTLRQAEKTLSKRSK

[7] = target: T4, Tyrosyl-tRNA synthetase, putative (Trypanosoma cruzi (strain CL Brener)); test: Trypanosoma cruzi tyrosyl tRNA synthetase (TcYRS) SOP; format: functional; conditions: 30 µM
[8] = target: Chromo domain-containing protein 1 (Saccharomyces cerevisiae (strain ATCC 204508 / S288c) (Baker's yeast)) (UniProt P32657); test: ScCHD-1 Enzyme Inhibition Assay; format: functional; conditions: 30 µM; also: in the data most compounds retested in dose-response had high values
Chain of Chromo domain-containing protein 1 (Saccharomyces cerevisiae (strain ATCC 204508 / S288c) (Baker's yeast)) (P32657 whole entry, the tested form may be a part): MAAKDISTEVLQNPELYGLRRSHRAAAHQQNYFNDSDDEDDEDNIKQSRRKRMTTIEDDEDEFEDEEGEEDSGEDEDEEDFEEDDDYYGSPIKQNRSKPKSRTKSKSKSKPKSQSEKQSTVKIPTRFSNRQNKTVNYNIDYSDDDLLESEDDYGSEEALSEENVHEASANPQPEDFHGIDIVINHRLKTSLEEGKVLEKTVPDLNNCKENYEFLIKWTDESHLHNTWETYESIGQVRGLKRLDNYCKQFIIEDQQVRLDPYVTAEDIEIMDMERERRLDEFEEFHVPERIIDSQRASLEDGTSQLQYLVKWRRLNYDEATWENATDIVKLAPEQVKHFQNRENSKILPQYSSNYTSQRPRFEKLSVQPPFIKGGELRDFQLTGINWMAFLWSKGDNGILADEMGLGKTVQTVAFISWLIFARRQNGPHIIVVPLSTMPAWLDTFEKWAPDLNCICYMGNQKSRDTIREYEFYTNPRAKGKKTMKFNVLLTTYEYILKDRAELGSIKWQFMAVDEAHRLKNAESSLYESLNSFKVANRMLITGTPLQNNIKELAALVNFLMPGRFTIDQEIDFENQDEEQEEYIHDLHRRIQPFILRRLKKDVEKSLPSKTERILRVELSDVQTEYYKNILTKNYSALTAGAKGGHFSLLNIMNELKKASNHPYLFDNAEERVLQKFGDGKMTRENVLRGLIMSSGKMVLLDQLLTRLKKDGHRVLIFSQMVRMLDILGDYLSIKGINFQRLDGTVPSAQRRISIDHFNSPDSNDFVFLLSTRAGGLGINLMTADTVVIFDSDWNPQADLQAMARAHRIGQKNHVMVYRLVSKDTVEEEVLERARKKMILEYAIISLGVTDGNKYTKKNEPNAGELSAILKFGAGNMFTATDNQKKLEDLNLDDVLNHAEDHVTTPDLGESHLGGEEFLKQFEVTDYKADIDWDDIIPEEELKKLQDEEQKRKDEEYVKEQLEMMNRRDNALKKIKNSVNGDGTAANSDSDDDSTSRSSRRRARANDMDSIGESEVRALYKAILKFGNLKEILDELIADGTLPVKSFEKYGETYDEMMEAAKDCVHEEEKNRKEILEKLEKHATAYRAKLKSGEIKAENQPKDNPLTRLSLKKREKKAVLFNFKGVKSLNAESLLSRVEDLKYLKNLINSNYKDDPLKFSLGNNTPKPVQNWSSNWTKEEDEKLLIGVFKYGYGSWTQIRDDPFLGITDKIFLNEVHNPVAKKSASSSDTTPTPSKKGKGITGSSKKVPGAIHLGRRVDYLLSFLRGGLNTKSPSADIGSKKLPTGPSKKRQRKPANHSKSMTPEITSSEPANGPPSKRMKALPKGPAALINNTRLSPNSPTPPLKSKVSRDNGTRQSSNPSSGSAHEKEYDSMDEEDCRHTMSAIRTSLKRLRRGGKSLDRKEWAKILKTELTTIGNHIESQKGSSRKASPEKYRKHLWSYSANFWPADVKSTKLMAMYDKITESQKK

Chain of Sialic acid-binding Ig-like lectin 9 (Homo sapiens) (Q9Y336 whole entry): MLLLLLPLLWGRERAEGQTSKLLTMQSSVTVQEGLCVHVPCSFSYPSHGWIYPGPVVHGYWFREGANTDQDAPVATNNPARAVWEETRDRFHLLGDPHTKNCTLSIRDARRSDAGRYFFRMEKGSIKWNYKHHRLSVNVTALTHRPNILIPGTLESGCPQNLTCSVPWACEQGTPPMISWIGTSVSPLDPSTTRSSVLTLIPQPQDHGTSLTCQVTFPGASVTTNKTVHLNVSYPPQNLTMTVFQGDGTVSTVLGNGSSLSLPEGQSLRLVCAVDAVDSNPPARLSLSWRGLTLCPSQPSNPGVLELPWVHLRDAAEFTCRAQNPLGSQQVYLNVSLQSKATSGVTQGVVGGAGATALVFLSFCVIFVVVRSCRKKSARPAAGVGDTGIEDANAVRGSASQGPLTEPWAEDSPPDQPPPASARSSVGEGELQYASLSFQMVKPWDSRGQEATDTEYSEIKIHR
Chain of Protein translocase subunit SecA (Escherichia coli (strain K12)) (P10408 whole entry): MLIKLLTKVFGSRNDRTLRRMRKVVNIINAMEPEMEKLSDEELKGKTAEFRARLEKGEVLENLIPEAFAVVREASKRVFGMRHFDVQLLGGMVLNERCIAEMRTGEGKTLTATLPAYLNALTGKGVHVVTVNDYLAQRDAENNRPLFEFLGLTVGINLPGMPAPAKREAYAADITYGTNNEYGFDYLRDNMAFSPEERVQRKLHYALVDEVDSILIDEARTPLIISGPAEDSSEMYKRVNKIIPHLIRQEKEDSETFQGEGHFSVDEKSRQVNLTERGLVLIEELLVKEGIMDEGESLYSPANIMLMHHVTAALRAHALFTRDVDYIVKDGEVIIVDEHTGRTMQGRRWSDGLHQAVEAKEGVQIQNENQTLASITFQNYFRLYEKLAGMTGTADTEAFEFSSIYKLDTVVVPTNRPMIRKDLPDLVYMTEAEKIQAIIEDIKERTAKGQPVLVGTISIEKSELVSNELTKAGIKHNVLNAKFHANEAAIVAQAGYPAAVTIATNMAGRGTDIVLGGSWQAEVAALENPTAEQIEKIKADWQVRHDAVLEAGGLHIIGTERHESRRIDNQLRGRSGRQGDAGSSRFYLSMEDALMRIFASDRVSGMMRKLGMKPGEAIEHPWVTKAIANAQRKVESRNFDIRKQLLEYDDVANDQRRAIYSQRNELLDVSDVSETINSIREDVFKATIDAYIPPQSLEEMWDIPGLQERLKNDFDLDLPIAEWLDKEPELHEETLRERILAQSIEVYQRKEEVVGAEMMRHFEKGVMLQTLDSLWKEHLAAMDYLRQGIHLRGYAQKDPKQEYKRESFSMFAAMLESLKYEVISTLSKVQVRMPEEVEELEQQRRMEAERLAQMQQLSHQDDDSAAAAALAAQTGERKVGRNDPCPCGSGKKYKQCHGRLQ

SMILES	Percent Effect [1] [%]	Percent Effect [2] [%]	Percent Effect [3] [%]	Percent Effect (Trypanosoma cruzi) [%]	Percent Effect [4] [%]	Percent Effect [5] [%]	Percent Effect (Homo sapiens) [%]	Percent Effect [6] [%]	Percent Effect [7] [%]	Percent Effect [8] [%]
CCn1ccnc1CN1CCN(CC(O)Cn2cccn2)CC1 (stereo not given)	-5.85	0	-2.48	-1.97	-4.51	11	18.6	-0.478	6.02	1.41
CC(=O)N1CCc2c(nc(-c3ccccn3)nc2N(C)CC(O)CO)C1 (stereo not given)	-7.71	8.11	3.94	2.62	5.25	3.94	-12.5	14.4	21.9	-1.31
Cc1ccccc1N1CC2(CCN(S(=O)(=O)c3cccs3)C2)CC1=O (stereo not given)	-1.18	24.7	-0.756	0	-15.5	8.67	10.2	5.8	2.5	-9.98
C[C@]1(O)CCN(Cc2cncs2)C[C@@H]1Oc1cccc(F)c1	0.894	4	6.06	-4.93	3.1	-1.64	14.1	1.06	2.5	-19.6
COCC1CN(CC2CC2)Cc2nn(C)cc21 (stereo not given)	-8.74	-1.3	-2.43	-6.91	2.02	10.5	4.75	1.58	-5.13	-3.01
Cc1cnn(C2CCCN(C(=O)Cc3ccc(-n4cccn4)cc3)C2)c1 (stereo not given)	-6.71	-2.67	3.46	3.81	2.66	1.27	6.09	-1.58	5.13	-7.75
Cc1ccc([C@@H]2CN(C(=O)c3cccnn3)C[C@H]2NC(=O)C2CC2)cc1	-10.6	5.41	16.9	4.17	4.54	13.2	3.04	5.85	19.5	-1.62
CC(=O)c1sc(Nc2ccc(Cl)cn2)nc1C	-2.68	24.7	1.41	1.13	0.913	12.6	24.7	2.9	-37.5	-10.7
COc1ccc(C2CC(=O)Nc3c2nc2n3CCCC2)cc1O (stereo not given)	-3.09	2.7	6.46	-2.04	7.34	22.6	23.4	1.6	14.6	-3.18
CCc1nc(C)c(C(=O)NCCN2CCN(C(C)=O)CC2)s1	-2.42	10.4	4.38	-0.373	1.43	-0.702	15.7	7.84	21.2	-6.18
CS(=O)(=O)N1Cc2ccccc2C2(CCN(C(=O)c3ccno3)CC2)C1	2.76	19.5	-5.73	-10.7	5.48	18.4	9.88	6.76	7.5	-10.6
O=S(=O)(CCCN1CCCC1Cn1cccn1)c1ccccc1 (stereo not given)	-5.34	7.79	19.1	-2.24	-0.205	7.19	2.19	6.86	16.5	-5.4
CN1CCN(C(=O)c2cccc(OCc3cscn3)c2)CC1	-6.48	2.56	-10.9	-3.1	-0.41	-1.62	19.3	0.478	6.02	5.6

Reference: ChEMBL document CHEMBL3988442, “University of Dundee, Small-Polar-MMV Screening Library” (2021)
